Some test systems named below: T-47D breast; BT-549 breast; SW-620 colon; MCF7 breast; HCT-116 colon; HCC-2998 colon; KM12 colon; MDA-MB-435 melanoma.
Common to all, as to experiment: NCI-60 one-dose screen, 48 h (100 = growth as untreated, 0 = no growth, -100 = all killed)
Details in all cases: 10 µM unless noted

Structures are written as SMILES. This is part of a sample that, as a whole, favours compounds with a hit. Of some 83,000 tested, about 20% had one in any assay.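 Interpretation: 100, growth as untreated; towards 0, rising growth inhibition; 0, no net growth; 0 to -100, cell death. Compounds scoring below 10 were considered active.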 A number with no mark means an inactive call. Activity calls are given as the source filed them.

In the case of `COc1ccc(C2CC(c3cccc(Nc4ccncc4)c3)=NN2c2cc(Cl)cc(Cl)c2)cc1` (stereo unspecified), the growth was 73.8% with T-47D breast; 109% in the experiment with BT-549 breast; -87.5% (active) with SW-620 colon; -31.7% (active) in the experiment with MCF7 breast; 83.9% in the experiment with HCT-116 colon; -46.5% (active) in the experiment on HCC-2998 colon. In the experiment on KM12 colon, the growth is -80% (active).
For `C#CC(=O)Nc1cccc(Nc2nc3c(c(NCc4ccccc4)n2)CCCC3)c1`, the growth in the experiment with T-47D breast was -38.7% (active); with BT-549 breast, -70% (active); with SW-620 colon it was -46.7% (active); in the experiment with MCF7 breast, -39.7% (active); in the experiment with HCT-116 colon, -78.8% (active); in the experiment with HCC-2998 colon it was -89.3% (active). The growth in the experiment on KM12 colon is -53.4% (active).
With `Cc1cc(C)n(Nc2nc3ccccc3[nH]c2=O)c(=O)c1C#N`, the growth with T-47D breast was 86%; in the experiment with BT-549 breast, 106%; in the experiment on SW-620 colon it was 98.5%; with MCF7 breast, 82.6%; in the experiment on HCT-116 colon, 96.1%; in the experiment with HCC-2998 colon it was 103%. Further, in the experiment with KM12 colon, the growth was 92.9%.
On to `COc1cc2c(cc1[N+](=O)[O-])-c1ccc([N+](=O)[O-])cc1/C2=N/NC(N)=S`, for which the growth is 57.4% in the experiment with T-47D breast; 61.6% with BT-549 breast; 40.6% in the experiment with SW-620 colon; 22.5% in the experiment on MCF7 breast; 33.8% with HCT-116 colon; 72.8% in the experiment on HCC-2998 colon. Further, the growth in the experiment on KM12 colon is 70.5%.
As to `Cc1ccc2[nH]c(=O)cc(-n3nncc3COc3ccc(C=O)cc3)c2c1`, the growth in the experiment with T-47D breast was 97.5%; with BT-549 breast, 90.8%; in the experiment on SW-620 colon it was 99.4%; with MCF7 breast, 95.6%; with HCT-116 colon, 108%; in the experiment with HCC-2998 colon, 109%. The growth in the experiment on KM12 colon was 106%.
Turning to `CCCCCCCCOC(=O)c1ccc(O)c(OC)c1`, the growth with T-47D breast is 82.7%; in the experiment with BT-549 breast, 102%; in the experiment with SW-620 colon, 109%; in the experiment on MCF7 breast, 66.9%; in the experiment with HCT-116 colon, 102%; in the experiment on HCC-2998 colon it was 97.9%. In the experiment with KM12 colon, the growth is 102%.
As to `CC(=O)O[C@]1(C(C)=O)CC[C@H]2[C@@H]3C=C(Cl)C4=CC(=O)CC[C@]4(C)[C@H]3CC[C@@]21C`, the growth in the experiment with T-47D breast was 97.1%; in the experiment with BT-549 breast, 94.5%; with SW-620 colon, 115%; in the experiment with MCF7 breast, 112%; in the experiment with HCT-116 colon, 96.7%; in the experiment with HCC-2998 colon, 103%. Moreover, the growth in the experiment with KM12 colon is 109%.
With `O=c1[nH]c(=O)[nH]c(=S)[nH]1`, the growth is 98.9% with T-47D breast; 103% in the experiment on BT-549 breast; 102% with SW-620 colon; 97.8% in the experiment with MCF7 breast; 98.5% with HCT-116 colon; 102% with KM12 colon.
Consider `CCOC(=O)N1CCc2c(sc3nc4nc[nH]n4c(=O)c23)C1`, for which the growth with T-47D breast was 88.9%; with BT-549 breast, 95.8%; in the experiment with SW-620 colon it was 102%; in the experiment on MCF7 breast it was 93.5%; in the experiment on HCT-116 colon, 95.7%; with HCC-2998 colon it was 98.6%. For the same molecule, the growth in the experiment with KM12 colon was 97.1%.
On to `Clc1ccc(C2CC(c3cccc(Nc4ccncc4)c3)=NN2c2cc(Cl)cc(Cl)c2)cc1` (stereo unspecified), for which the growth is 86.4% in the experiment on T-47D breast; 104% with BT-549 breast; -73.1% (active) with SW-620 colon; -8.62% (active) in the experiment on MCF7 breast; -74.2% (active) in the experiment on HCT-116 colon; 19.6% with HCC-2998 colon. The growth in the experiment on KM12 colon is 9.65% (active).
On to `CCOC(=O)c1cnc2c(cnn2CC)c1NN=C(C)C`, for which the growth was 87.7% with T-47D breast; 91% in the experiment with BT-549 breast; 104% in the experiment on SW-620 colon; 88.7% in the experiment with MCF7 breast; 86.5% with HCT-116 colon; 94.9% in the experiment on HCC-2998 colon. Besides, the growth with KM12 colon was 96.5%.
`COc1ccc(C(O)c2cc3c(N)c(C(=O)Nc4ccc(Br)cc4)sc3nc2C)cc1` (stereo unspecified): the growth was 18.8% in the experiment on T-47D breast; 50.8% in the experiment with BT-549 breast; 23.7% in the experiment with SW-620 colon; 18.6% in the experiment on MCF7 breast; 21% in the experiment with HCT-116 colon; 46.7% in the experiment with HCC-2998 colon. In addition, the growth with KM12 colon was 4.23% (active).
Take `Fc1cc(C2=NNC(c3ccc[nH]3)C2)ccc1-n1ccc(C(F)(F)F)n1` (stereo unspecified): the growth with T-47D breast is 76.7%; with BT-549 breast it was 92.3%; with SW-620 colon, 98.8%; in the experiment on MCF7 breast, 83.3%; in the experiment on HCT-116 colon, 98.7%; in the experiment on HCC-2998 colon it was 104%. For the same molecule, the growth in the experiment with KM12 colon was 65.6%.
For the molecule `Clc1ccc(N2N=C(c3cccc(Nc4ccncc4)c3)CC2c2ccc3c(c2)OCO3)cc1` (stereo unspecified), the growth is 82.2% in the experiment on T-47D breast; 87.1% with BT-549 breast; -78.6% (active) in the experiment with SW-620 colon; -17.4% (active) in the experiment on MCF7 breast; 18.4% in the experiment with HCT-116 colon; 1.72% (active) with HCC-2998 colon. In addition, the growth in the experiment with KM12 colon is 2.3% (active).
For the molecule `CCCOc1nc(SCCC)nc2c1cnn2-c1ccccc1`, the growth was 115% in the experiment with T-47D breast; 104% in the experiment with MDA-MB-435 melanoma; 103% in the experiment with SW-620 colon; 101% in the experiment with MCF7 breast; 105% in the experiment with HCT-116 colon; 99.6% in the experiment on HCC-2998 colon. The growth in the experiment with KM12 colon was 105%.
For `C=C(C)[C@@H]1CC[C@]2(C(=O)N3CCN(C)CC3)CC[C@]3(C)[C@H](CC[C@@H]4[C@@]5(C)CCC(=O)C(C)(C)[C@@H]5CC[C@]43C)[C@@H]12`, the growth in the experiment with T-47D breast is 65.3%; in the experiment with BT-549 breast, 96.8%; with SW-620 colon, 73.5%; in the experiment on MCF7 breast it was 59.2%; in the experiment on HCT-116 colon, 31.2%; in the experiment on HCC-2998 colon, 82.1%. For the same molecule, in the experiment with KM12 colon, the growth was 80.6%.

Values taken from PubChem BioAssay (NCI).
